In the supplement of paper PMC12632987:
The full ranking holds about 4,500 sequences; the median of “median log2 fold change of GCK-ALFA target abundance (FLAG IP / Myc IP barcode read proportion)” is about 0.078, and the lowest 2% start at about -0.6. This is one part of a sample in which the lowest values are shown more often than they occur.

B1: GBRAP_160_4430 (protein)
chain: AEKLEKAKKEIDALFAEALEMMKGQTAEQRIVVLRVTEGEVKLELEELGLLTDEVDAVIDATFAAIIAHVAAHPDITDAELAALLDAAAATIKAELDKAA
B2: GBRAP_83_6937 (protein)
chain: KEKITVVANDDNIEKSFEIAEDLHKEEGYEVDIDVIITKESIEKLLKEVEKLFKKGVNADLHISLLGVTEEEAEELKKKLEEMAKKYGVNANITVEAIEL
B3: GBRAP_125_3134 (protein)
chain: GMAEDLEDLAIVARALGFSDDDVAEAVAIAAKHGFKGTLYAIMAALGYDEVADLVEKITEEEAIEVIREVAAEIRADPSLTPEEVVELIKKRLEEVIAKK
B4: GBRAP_125_3132 (protein)
chain: HMEEILENLAIVAKALGLSDDDVEEAVKIAEKHGVKGTMYAILAALGYDEVADLVEKITEEEAIEVVKEVAEKIKKDPSLTPEEVVELIKKLLKEKIAAK
B5: GBRAP_125_3133 (protein)
chain: MTEEILEDLAIVARALGFSDDDVEEAVEIARKHGVKGTLYAIMLALGYEEVADLVEKITEEEAIEVLREVAARIREDPSLTPEEVVALIKELLKEKIAKK
B6: GBRAP_52_5954 (protein)
chain: AAARIQAQVDRLAALVRAGDLDAARALARELAETLDEEELRAFAAAVAAAVAAAPADELDAAFRLAEIVADELEREGRDEELAGDLLAAAAAALYAKEQA
B7: GBRAP_52_5929 (protein)
chain: MREEARELAERVLEAAEAGDEERLRELLREIVEELDDEEIELVIDELAELTIERGPEYYDLFADIMDLLEDEVEKAGRDVERVQYAIARAAGRMYDALQA
B8: GBRAP_137_3627 (protein)
chain: ATVTIELRRYEDVVEITITLDDPEKAEAAAELVEDVAHEEGALAVSIELEEDGTLVVEVWVPRDKAEALLARLVERLTTELGATVVIRDLDTGEVRVVTP
B9: GBRAP_184_5122 (protein)
chain: DVVHRAVEGEKAEELIAASRAVVEEAAAAGKRLHLSVFAKNMSVEEIIEVIKAMGELKARYPQVSVTVDVLDELSEEEIDKVLKAADEAGVRVVIAIPEE
B10: GBRAP_11_2857 (protein)
chain: KKEKLKEAAELARKAAEALEKLLKEGVDDKELQKKIEELLKKLLELVKEYGDPDLIKLAEIALENFQKAKKDPKNAEKYIKEALAAVRVLEGNLLLEIDE
B11: GBRAP_9_7127 (protein)
chain: KKELVEKLKEVVEEMIEDISKVVPEVTEEMKEEFLKKVEELEKEALEDESLTPEEIKEKFKELVEEIKEEVKKIVDEELKKLVEAIALTALEEIDEIVEE
B12: GBRAP_52_6037 (protein)
chain: MREKMREKAEEIVKLVLEGKLEEAEKLIRELVETLSEEELLLLGEELARIAREAPEEELDAILEAAFILADELIEGGYEEVLADEIEARVTRAAVERLER
B13: GBRAP_11_2679 (protein)
chain: KKEQLKKIAEIAKELAEAIEKLLKEGVDNEKLLKEIKKLLKELKELAEKYADEGLKTLAEIAAELFEEALANPENAEHYLELLLAAVRVLLANVEEEIDE
B14: GBRAP_52_6366 (protein)
chain: DLEEAVKLLREAVKAVLEGKEEEAEKILKEIVENFSEETILEAARRLAEELLEKSLEEAEAFLEAAIMLADILEEAGKSEVVGDEIEAIAARTLMEIRER
B15: GBRAP_11_2721 (protein)
chain: KAEKLKALAEKAEALAEKVEKLIKEGPKKEEIKKLAEEVEKLREEAKKIGASEDVLKTLDIAAENLKKAIEDPSNVEEHLKNAAAALRVAAGQLLLEAEE
B16: GBRAP_160_4055 (protein)
chain: AEEKERLIADVDAAEAAILAVIDEEGAEAAAVMADGEFGAIIMEAAELPTASDELVDALEAIRDALVAGLRANAAASPAELKALVRAAAAAAKEAIKKHY
B17: GBRAP_160_4135 (protein)
chain: SEELEKLIKEIKEIGEEALEMIEGETPENAKVIARVALGDIVMLVESNDAISEETEDEIGKIADEAEATLKANPDLTVEEIKALLKEATEKVVEIIEKEK
B18: GBRAP_52_6086 (protein)
chain: MEERLEALAREIAAAVAAGDREGALALIEEAIKELSVEEIRRLLRLAAERVAALGEDAHVLFVDLLDEAEDLMIKAGISEEDALLIVGDAEAALAKAVAA
B19: GBRAP_52_6087 (protein)
chain: MEERLEKLAKEIAEAVAAGKRDEALALMEKAIKELSVEEIKKLFKLAAELVAKLGEEAEELFVDLLDEAEDLLIEAGISEEDALLIVGDAEAALAKAVAA
B20: GBRAP_160_4202 (protein)
chain: EEKVKKIIEELKEETEEVIKLLDEVSVEEAAVFAEVEFGSVLMLAVELGIENDEILDVIDEAGDKIVKYLKENKDASVEELKKKIKEITEEAIKKIKELA
B21: GBRAP_39_5664 (protein)
chain: EEDEENELLFEYYLAKAEGYRIKEGISDEELIERGKELLKAIAKEHPEIKELVEELLKEVDKGDEDVGLAAAGIALDYLEGLPIEEIKEHLEKLLKYVKK
B22: GBRAP_184_5111 (protein)
chain: KLLEETIKANNKEELEKKLTEVVEKAVKEKADLLVIVEIPNLTPEMAEIIMDKVAKAKEAGIKNVLVEIVSDNLSDEVIDTIDKKAKEYGLTNVVLAMKE
B23: GBRAP_153_3948 (protein)
chain: SMESKEKLEKAKKLIEKIKKSEDPTEYIKELAKLLASMNLEERLEVAKEFNSLSEETVYKIFLTLATEEGFSVEELLELTTELNEEQQAAALKAIVEAQK
B24: GBRAP_39_5630 (protein)
chain: EEEEELELLESLAEADLAKREVETGLPAEELYAELLARAREAAADDPELLALIERLAALAEEHGPEARERLAAAMAAYLAGLPKEDIKRLLTALIEELEA
B25: GBRAP_48_5830 (protein)
chain: MKIDLEKLEALVKETVEEMKELYEEAKKEGLSDEDILKMIKAELGDLALELEEEGYTKAADYLLERENRDELAKKLLELFKEGKYEEAYEYLLKKLKEAE
B26: GBRAP_160_4619 (protein)
chain: SEKVEELKKFVEEEFEETKEMIVGQTPEERAAIVDVTIGEIILEAEELEVVSDETLDEIDEIGDELVETILANPDLTDEEIKALIDEAREKIIALIEKDE
B27: GBRAP_160_4617 (protein)
chain: SSKIEELKKFVKEEFEEAKEMIEGETPEQRAAIVDVTIGEIILEAEELEVVSDESLEKIDEIGDELVETILENPDLTEEEVKELIDEAEKKIIEIIEEDE
B28: GBRAP_53_6397 (protein)
chain: SAATIAALLAELRALIAEVDADPTLDPEEVAARAGELLRAAVAAGAPAAELTALARELAAAVAARGLGVEVGTRLAATAAAAGAEEVAAVFTEAAVEDLE
B29: GBRAP_26_5497 (protein)
chain: FLEEILEELRREIKEILKDESPELQAAVIATAEDLLLEADEEIEENAEDEEKIKEAIEKAVEEMRKELERFGLSEEKIEKIVEALRRALEKVAERIKEEA

target: GABARAP, O95166; assay: median log2 fold change of GCK-ALFA target abundance (FLAG IP / Myc IP barcode read proportion) (log2 ratio); each designed protein is fused to an ALFA-tag nanobody in HEK293 cells to bring the named protein to FLAG-tagged glucokinase (GCK); Myc marks an untargeted standard; higher = target protein stabilised (more abundant); settings: target protein: 3xFLAG-MCP-GCK-ALFA reporter; HEK293 landing pad (RPLP)
Sequence (O95166 whole entry, the tested form may be a part): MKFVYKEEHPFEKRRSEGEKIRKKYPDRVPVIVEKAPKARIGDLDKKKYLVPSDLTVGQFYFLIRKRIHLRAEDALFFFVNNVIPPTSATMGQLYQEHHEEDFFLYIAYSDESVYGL
Summary of the method: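 An ALFA-nanobody-fused binder library was recombined into HEK293 landing-pad cells and induced with 2 μg mL^−1 doxycycline. Cells were transfected with a plasmid expressing a FLAG-tagged target and a Myc-tagged standard. After 48 h, lysates underwent anti-FLAG and anti-Myc immunoprecipitation, and circular RNA barcodes were reverse transcribed, amplified and sequenced. Target abundance is the per-binder median log2 ratio of FLAG to Myc barcode read proportions. Barcodes needed ≥10^−7 proportion in both replicates, binders ≥3 barcodes per replicate, and a 10^−6 pseudocount was added; the two replicates were pooled.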

Binder	median log2 fold change
B1	0.0561
B2	0.224
B3	-0.575
B4	-0.0148
B5	-0.744
B6	-0.0538
B7	-0.453
B8	-0.0361
B9	0.0426
B10	0.0648
B11	0.275
B12	-0.655
B13	-0.169
B14	-0.214
B15	0.0939
B16	0.183
B17	-0.387
B18	-0.626
B19	-0.234
B20	-0.374
B21	0.132
B22	0.326
B23	0.294
B24	0.159
B25	0.224
B26	-0.678
B27	-0.294
B28	0.226
B29	0.312
